Measurements published in PubChem BioAssay (EPA / NIEHS).
Calls of active or inactive are those of the source. The calls were made as follows: active = hit-call score of the fitted dose curve at least 0.9, where 1 is the maximum; inactive = score below 0.9.

Legend:
Settings in all cases: mRNA level, 48 h; actives raise or lower the signal
[1] = read-out: CYP3A5 (gene 1577); test: LTEA_HepaRG_CYP3A5: Life Technologies and Expression Analysis (LTEA) Assay for CYP3A5 using HepaRG (AID 2283493)
Procedure, shortened: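 mRNA levels were quantified by qRT-PCR on Fluidigm arrays and normalized to three housekeeping genes. Differentiated HepaRG cells received 48 h exposure (top 100 uM, half-log steps, 0.5% DMSO vehicle, duplicate); bidirectional fitting versus DMSO.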

[2] = read-out: Fatty Acid-Binding Protein 1 (FABP1), FABP1 (gene 2168); test: LTEA_HepaRG_FABP1: Life Technologies and Expression Analysis (LTEA) Assay for Fatty Acid-Binding Protein 1 (FABP1) using HepaRG (AID 2283494)
Procedure, shortened: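 qRT-PCR readout of FABP1 transcript (normalized to three housekeeping genes) after 48 h chemical exposure of HepaRG cells; eight concentrations, half-log steps, max 100 uM, 0.5% DMSO vehicle; gain or loss fitted relative to DMSO baseline.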

[3] = read-out: Cytochrome P450 4A22 (Homo sapiens) (UniProt Q5TCH4); test: LTEA_HepaRG_CYP4A22: Life Technologies and Expression Analysis (LTEA) Assay for Cytochrome P450 4A22 (CYP4A22) using HepaRG (AID 2283495)
Procedure, shortened: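 Concentration-response (8 points, max 100 uM, 0.5% DMSO) in human HepaRG liver cells after 48 h exposure. CYP4A22 mRNA by TaqMan qRT-PCR with housekeeping-gene normalization.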

[4] = read-out: Glutathione S-Transferase (GSTA2), GSTA2 (gene 2939); test: LTEA_HepaRG_GSTA2: Life Technologies and Expression Analysis (LTEA) Assay for Glutathione S-Transferase (GSTA2) using HepaRG (AID 2283497)
Procedure, shortened: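 qRT-PCR readout of GSTA2 transcript, normalized to three housekeeping genes, fitted bidirectionally against 0.5% DMSO baseline. Differentiated HepaRG cells received compound for 48 h at 8 concentrations (top 100 uM, half-log steps).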

[5] = read-out: Glutamate-cysteine ligase catalytic (GCLC), GCLC (gene 2729); test: LTEA_HepaRG_GCLC: Life Technologies and Expression Analysis (LTEA) Assay for Glutamate-cysteine ligase catalytic (GCLC) using HepaRG (AID 2283498)
Procedure, shortened: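 HepaRG, 48 h exposure, 8-pt half-log series from 100 uM, 0.5% DMSO vehicle; TaqMan qRT-PCR for GCLC mRNA, housekeeping-normalized; bidirectional curve fit vs DMSO baseline.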

[6] = read-out: growth arrest and DNA damage 45 (GADD45G), GADD45G (gene 10912); test: LTEA_HepaRG_GADD45G: Life Technologies and Expression Analysis (LTEA) Assay for growth arrest and DNA damage 45 (GADD45G) using HepaRG (AID 2283499)
Procedure, shortened: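 Concentration-response in HepaRG: 48 h dosing, 0.5% DMSO, highest level 100 uM. GADD45G expression by qRT-PCR, normalised to endogenous controls; bidirectional fit to DMSO.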

[7] = read-out: Glutathione S-transferase M3 (GSTM3), GSTM3 (gene 2947); test: LTEA_HepaRG_GSTM3: Life Technologies and Expression Analysis (LTEA) Assay for Glutathione S-transferase M3 (GSTM3) using HepaRG (AID 2283501)
Procedure, shortened: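 Expression of GSTM3 is determined by qRT-PCR in human liver HepaRG cells treated 48 h with an 8-point half-log range from 100 uM in 0.5% DMSO.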

[8] = read-out: Heat shock 70 kDa protein 1 (HSPA1A), gene 3303; test: LTEA_HepaRG_HSPA1A: Life Technologies and Expression Analysis (LTEA) Assay for Heat shock 70 kDa protein 1 (HSPA1A) using HepaRG (AID 2283502)
Procedure, shortened: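 HSPA1A expression measured by qRT-PCR with ACTB/GAPDH/POLR2A normalization; curves fitted in both directions relative to DMSO vehicle. Exposure: 48 h in HepaRG cells, duplicate 8-point half-log series from 100 uM, 0.5% DMSO, serum-free induction medium.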

[9] = read-out: Hypoxia-inducible factor 1-alpha (Homo sapiens) (UniProt Q16665); test: LTEA_HepaRG_HIF1A: Life Technologies and Expression Analysis (LTEA) Assay for Hypoxia-inducible factor 1 (HIF1A) Trancription factor using HepaRG (AID 2283503)
Procedure, shortened: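 HIF1A transcript level read by qRT-PCR (ACTB, GAPDH, POLR2A normalization) after 48 h chemical exposure of HepaRG cultures. Eight half-log concentrations, top 100 uM, 0.5% DMSO vehicle, duplicates; bidirectional curve fit against DMSO baseline.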

[10] = read-out: 3-Hydroxy-3-Methylglutaryl-CoA Synthase 2 (HMGCS2), HMGCS2 (gene 3158); test: LTEA_HepaRG_HMGCS2: Life Technologies and Expression Analysis (LTEA) Assay for 3-Hydroxy-3-Methylglutaryl-CoA Synthase 2 (HMGCS2) using HepaRG (AID 2283504)
Procedure, shortened: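 This steatosis marker was read as HMGCS2 mRNA change in HepaRG cells treated 48 h with up to 100 uM chemical. Normalisation used housekeeping genes; activity in either direction was fitted relative to 0.5% DMSO vehicle.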

[11] = read-out: HGF (gene 3082); test: LTEA_HepaRG_HGF: Life Technologies and Expression Analysis (LTEA) Assay for Hepatocyte Growth Facto (HGF) using HepaRG (AID 2283505)
Procedure, shortened: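 Using HepaRG monolayers kept in 0.5% DMSO, chemicals were tested in duplicate over eight half-log concentrations from 100 uM for 48 h. Endpoint: HGF mRNA change relative to DMSO, normalized to ACTB/GAPDH/POLR2A.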

[12] = read-out: Insulin Like Growth Factor 1 (IGF1), IGF1 (gene 3479); test: LTEA_HepaRG_IGF1: Life Technologies and Expression Analysis (LTEA) Assay for Insulin Like Growth Factor 1 (IGF1) using HepaRG (AID 2283506)
Procedure, shortened: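 Expression measured by TaqMan qRT-PCR on a Fluidigm array, with three housekeeping genes for normalisation, after 48 h treatment of HepaRG cells. Top concentration 100 uM with half-log steps, 0.5% DMSO vehicle, bidirectional fit.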

[13] = read-out: Insulin-like growth factor-binding protein 1 (IGFBP1), IGFBP1 (gene 3484); test: LTEA_HepaRG_IGFBP1: Life Technologies and Expression Analysis (LTEA) Assay for Insulin-like growth factor-binding protein 1 (IGFBP1) using HepaRG (AID 2283508)
Procedure, shortened: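 HepaRG, 48 h, 8 conc. (max 100 uM, half-log), duplicates, 0.5% DMSO. Readout: TaqMan qRT-PCR, ACTB/GAPDH/POLR2A normalisation. Fit: bidirectional vs DMSO.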

[14] = read-out: Interleukin 6 (IL6), IL6 (gene 3569); test: LTEA_HepaRG_IL6: Life Technologies and Expression Analysis (LTEA) Assay for Interleukin 6 (IL6) using HepaRG (AID 2283509)
Procedure, shortened: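 qRT-PCR read-out of IL6 transcript, normalized to three housekeeping genes, after 48 h chemical exposure of HepaRG cells; 8-point half-log series, top 100 uM, 0.5% DMSO vehicle. Bidirectional curve fitting against DMSO baseline.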

[15] = read-out: Interleukin 6 Receptor (IL6R), IL6R (gene 3570); test: LTEA_HepaRG_IL6R: Life Technologies and Expression Analysis (LTEA) Assay for Interleukin 6 Receptor (IL6R) using HepaRG (AID 2283510);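 as to AC50: differentiated human HepaRG liver cells in serum-free induction medium; TaqMan qRT-PCR signal normalized to ACTB GAPDH and POLR2A housekeeping genes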
Procedure, shortened: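 IL6R transcript level by qRT-PCR after 48 h chemical exposure (8-point, half-log, max 100 uM, 0.5% DMSO vehicle) of HepaRG cells in serum-free induction medium. Normalized to three housekeeping genes; curves fitted in both directions relative to DMSO.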

[16] = read-out: Potassium channel subfamily K member 1 (KCNK1), KCNK1 (gene 3775); test: LTEA_HepaRG_KCNK1: Life Technologies and Expression Analysis (LTEA) Assay for Potassium channel subfamily K member 1 (KCNK1) using HepaRG (AID 2283511)
Procedure, shortened: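 HepaRG, 48 h exposure, 8-pt half-log series top 100 uM, 0.5% DMSO vehicle, duplicates. Readout: KCNK1 transcript by qRT-PCR (Fluidigm array), housekeeping-normalized; bidirectional curve fit relative to DMSO baseline.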

[17] = read-out: Keratin 19 (KRT19), KRT19 (gene 3880); test: LTEA_HepaRG_KRT19: Life Technologies and Expression Analysis (LTEA) Assay for Keratin 19 (KRT19) using HepaRG (AID 2283512)
Procedure, shortened: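 Readout is qRT-PCR of KRT19 mRNA, normalized to ACTB, GAPDH and POLR2A, from HepaRG cells treated 48 h with eight-point half-log dilutions topping at 100 uM. Activity in either direction is scored relative to 0.5% DMSO vehicle.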

[18] = read-out: Cytochrome P450 7A1 (Homo sapiens) (UniProt P22680); test: LTEA_HepaRG_CYP7A1: Life Technologies and Expression Analysis (LTEA) Assay for Cytochrome P450 7A1 (CYP7A1) using HepaRG (AID 2283496)
Procedure, shortened: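 HepaRG, 48 h exposure, 8-pt half-log series from 100 uM, 0.5% DMSO vehicle, duplicates. Readout: TaqMan qRT-PCR mRNA vs three housekeeping genes; bidirectional curve fit against DMSO baseline.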

[19] = read-out: Glutamate-cysteine ligase regulatory (GCLM), GCLM (gene 2730); test: LTEA_HepaRG_GCLM: Life Technologies and Expression Analysis (LTEA) Assay for Glutamate-cysteine ligase regulatory (GCLM) using HepaRG (AID 2283500)
Procedure, shortened: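 GCLM expression quantified by qRT-PCR, normalized to three housekeeping genes, after 48 h chemical treatment of HepaRG cells in duplicate at 8 concentrations (top 100 uM, half-log steps, 0.5% DMSO). Changes fitted both directions against vehicle.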

[20] = read-out: Intercellular Adhesion Molecule 1 (ICAM1), ICAM1 (gene 3383); test: LTEA_HepaRG_ICAM1: Life Technologies and Expression Analysis (LTEA) Assay for Intercellular Adhesion Molecule 1 (ICAM1) using HepaRG (AID 2283507)
Procedure, shortened: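 Using the human liver line HepaRG, compounds are tested in duplicate over 48 h at concentrations up to 100 uM. Expression is determined by TaqMan qRT-PCR, normalized to endogenous controls, and analysed relative to 0.5% DMSO vehicle.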

Measured: AC50

Sequence of Hypoxia-inducible factor 1-alpha (Homo sapiens) (Q16665 whole entry, looked up): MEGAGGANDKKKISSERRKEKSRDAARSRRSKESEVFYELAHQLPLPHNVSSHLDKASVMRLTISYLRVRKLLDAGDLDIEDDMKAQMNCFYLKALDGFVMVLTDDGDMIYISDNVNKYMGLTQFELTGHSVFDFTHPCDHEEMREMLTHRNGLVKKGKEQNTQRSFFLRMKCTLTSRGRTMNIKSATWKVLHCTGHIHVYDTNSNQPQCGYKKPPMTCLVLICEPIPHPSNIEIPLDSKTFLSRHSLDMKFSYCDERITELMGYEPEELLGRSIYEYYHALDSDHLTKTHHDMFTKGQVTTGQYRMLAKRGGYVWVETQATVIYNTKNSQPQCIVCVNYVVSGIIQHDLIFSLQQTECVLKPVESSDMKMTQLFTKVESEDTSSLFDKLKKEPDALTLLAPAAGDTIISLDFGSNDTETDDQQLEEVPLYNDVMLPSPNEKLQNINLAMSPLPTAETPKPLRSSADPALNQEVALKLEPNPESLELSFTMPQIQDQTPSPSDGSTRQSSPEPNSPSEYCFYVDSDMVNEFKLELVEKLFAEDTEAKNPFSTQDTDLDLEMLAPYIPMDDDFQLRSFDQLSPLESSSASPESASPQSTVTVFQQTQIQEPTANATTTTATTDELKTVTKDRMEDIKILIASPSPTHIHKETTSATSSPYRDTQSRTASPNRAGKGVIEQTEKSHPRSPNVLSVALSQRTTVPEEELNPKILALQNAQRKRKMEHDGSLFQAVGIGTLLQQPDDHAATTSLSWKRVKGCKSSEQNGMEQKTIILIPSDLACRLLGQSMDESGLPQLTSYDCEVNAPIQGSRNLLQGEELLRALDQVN

CC(C)COC(=O)CCCCC(=O)OCC(C)C
not listed: [18] | [19] | [20]
inactive: all other assays above

CCCCC(CC)CO (stereo unspecified)
not listed: [1]
inactive: all other assays above

Cc1ccc(-c2cc(C(F)(F)F)nn2-c2ccc(S(N)(=O)=O)cc2)cc1
active: [2] 50 µM | [4] 82.1 µM | [5] 50 µM | [6] 67.5 µM | [10] 73.7 µM | [12] 81.3 µM | [20] 50 µM | [14] 81.4 µM
not listed: [1]
inactive: all other assays above

CN(C)CCCN(C)CCCN(C)C
not listed: [18] | [20]
inactive: all other assays above

Cc1cc(SC2=C(O)C[C@@](CCc3ccc(N)cc3)(C(C)C)OC2=O)c(C(C)(C)C)cc1CO
active: [2] 3.12 µM | [3] 1.67 µM | [10] 16.8 µM | [12] 4.02 µM
not listed: [18] | [19] | [20]
inactive: all other assays above

Cc1ccc(C(C)(C)C)c(O)c1
not listed: [1] | [19] | [20]
inactive: all other assays above

CCOCCOCCO
not listed: [18] | [19]
inactive: all other assays above

CCCCCCCC(=O)OC
not listed: [18] | [19]
inactive: all other assays above

Oc1ccccc1O
not listed: [9] | [18] | [19]
inactive: all other assays above

CCCCOC(=O)CCCCC(=O)OCCCC
not listed: [1] | [19]
inactive: all other assays above

NC1CCCCC1
not listed: [1]
inactive: all other assays above

O=C(N[C@@H](c1ccccc1)[C@@H]1CCCCN1)c1cccc(C(F)(F)F)c1Cl
active: [2] 33.2 µM | [3] 23.1 µM | [18] 21.3 µM | [4] 76.6 µM | [6] 82.8 µM | [8] 50 µM | [10] 69.4 µM | [12] 17.9 µM | [20] 61.9 µM | [13] 25.3 µM | [14] 85 µM | [15] 50 µM | [16] 50 µM | [17] 12.6 µM
inactive: [5] | [7] | [9] | [11]

CCCC(=O)O
not listed: [1] | [20]
inactive: all other assays above

CCc1cc(C2=C(C(=O)O)N(c3ccccc3C(F)(F)F)S(=O)(=O)c3ccccc32)cc2c1OCO2
active: [3] 41 µM | [18] 72.2 µM | [4] 78.8 µM | [19] 68.2 µM | [10] 81.4 µM | [13] 75.4 µM | [14] 78.5 µM | [16] 73.3 µM | [17] 9.92 µM
inactive: [2] | [5] | [6] | [7] | [8] | [9] | [11] | [12] | [15]
